PubChem BioAssay (NCI)
About 83,000 compounds went through this panel and 20% of them were active in at least one assay; those are over-represented in the sample as a whole.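 The endpoint reported here, percent growth, reads 100 for growth as untreated, 0 for no net growth and -100 for all cells dead.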 A number with no mark means an inactive call. Calls of active or inactive are those of the source. Rule for the calls: active = growth percent below 10; inactive = the rest.

Experiments:
Test in all cases: NCI-60 one-dose screen, 48 h (100 = growth as untreated, 0 = no growth, -100 = all killed)
Conditions in all cases: 10 µM
HCT-15 colon = test system: HCT-15 colon
SNB-75 CNS = test system: SNB-75 CNS
SNB-19 CNS = test system: SNB-19 CNS
U251 CNS = test system: U251 CNS
PC-3 prostate = test system: PC-3 prostate
SK-MEL-5 melanoma = test system: SK-MEL-5 melanoma
UACC-62 melanoma = test system: UACC-62 melanoma
LOX IMVI melanoma = test system: LOX IMVI melanoma
SK-MEL-28 melanoma = test system: SK-MEL-28 melanoma
EKVX NSCLC = test system: EKVX NSCLC
SN12C renal = test system: SN12C renal
UO-31 renal = test system: UO-31 renal
TK-10 renal = test system: TK-10 renal
ACHN renal = test system: ACHN renal
CAKI-1 renal = test system: CAKI-1 renal
A498 renal = test system: A498 renal
CCRF-CEM leukemia = test system: CCRF-CEM leukemia
MOLT-4 leukemia = test system: MOLT-4 leukemia
HT29 colon = test system: HT29 colon
SK-MEL-2 melanoma = test system: SK-MEL-2 melanoma

Structure (SMILES) | growth (HCT-15 colon) | growth (SNB-75 CNS) | growth (SNB-19 CNS) | growth (U251 CNS) | growth (PC-3 prostate) | growth (SK-MEL-5 melanoma) | growth (UACC-62 melanoma) | growth (LOX IMVI melanoma) | growth (SK-MEL-28 melanoma) | growth (EKVX NSCLC) | growth (SN12C renal) | growth (UO-31 renal) | growth (TK-10 renal) | growth (ACHN renal) | growth (CAKI-1 renal) | growth (A498 renal) | growth (CCRF-CEM leukemia) | growth (MOLT-4 leukemia) | growth (HT29 colon) | growth (SK-MEL-2 melanoma)
O=C1Cc2cc(CCN3CCN(c4nsc5ccccc45)CC3)c(Cl)cc2N1 | 85.1% | 78.8% | 94.1% | 94.7% | 72.3% | 92% | 84.8% | 96.8% | 90.3% | 88.1% | 91% | 58.8% | 104% | 95.6% | 86.6% | 64.1% | 9.84% (active) | 81.8% | – | –
COc1ccccc1-n1c(-c2csc(NC(C)=O)n2)n[nH]c1=S | – | 86.5% | 114% | – | 95.4% | 99.6% | 110% | 93.1% | 109% | – | 114% | 79.6% | 89.1% | 114% | – | – | 93.8% | – | 95.1% | 100%
COc1ccc(-c2nn(-c3cccc(Cl)c3)cc2C=C(C#N)C#N)cc1 | – | 3.23% (active) | 16.6% | – | 12.6% | 5.8% (active) | 11.1% | -66.5% (active) | 17.2% | – | 10.4% | 11.9% | -3.05% (active) | 9.38% (active) | – | – | -27.3% (active) | -45.9% (active) | -14.9% (active) | -39.4% (active)
C/C=C/C1=CN2C(=O)c3cc(OC4OC(C)C(NC)C(C)(O)C4O)c(C)c(O)c3N=C[C@@H]2C1 (stereo partly drawn) | 4.24% (active) | – | 9.3% (active) | 5.6% (active) | 3.42% (active) | -62.2% (active) | -90.8% (active) | -21.4% (active) | -37.2% (active) | -3.19% (active) | 1.37% (active) | -44.5% (active) | 16.2% | 3.15% (active) | 9.27% (active) | -83.1% (active) | 1.22% (active) | 2.33% (active) | – | 17.9%
Nc1nc(-c2cccnc2)nc2c1sc(=S)n2-c1ccccc1 | 104% | 94.9% | 95% | 88.2% | – | 98.6% | 101% | 93.7% | 116% | 101% | 98.6% | 97.2% | 93.5% | 107% | 98.7% | – | – | 96.9% | – | 101%
CCOS(=O)(=O)c1c(C(C)C)cc(C(C)C)cc1C(C)C | 97.2% | 96.8% | 103% | 98.6% | 96% | 100% | 98.4% | 101% | – | 97.8% | – | 92.2% | 95.1% | 104% | – | 117% | 121% | 97.6% | – | 96.9%
COc1ccc(/C=c2\sc3n(c2=O)C(c2cc(OC)c(OC)c(OC)c2)C=C(c2ccc(OC)c(OC)c2)N=3)cc1OC (stereo not drawn) | 90.3% | 76.2% | 89.9% | 98.9% | 86.6% | 83.4% | 85.6% | 93.8% | 104% | 101% | 93.9% | – | 105% | – | 105% | 94.5% | 64.4% | – | – | 106%
COc1ccc(-c2nn(-c3cccc(Cl)c3)cc2-c2cc(-c3ccccc3)[nH]c(=O)c2C#N)cc1 | 63.8% | 38.4% | 45.2% | – | 71.6% | 39.9% | – | 55.6% | 71% | 57.2% | 67.7% | 24.7% | -12.8% (active) | 11% | 40.8% | – | 91.7% | 79.6% | – | 56.7%
C=C(NC(=O)C(=C)NC(=O)c1csc(C2=NC3c4csc(n4)C4NC(=O)c5csc(n5)C(C(C)(O)C(C)O)NC(=O)C5CSC(=N5)C(=CC)NC(=O)C(C(C)O)NC(=O)c5csc(n5)C3(CC2)NC(=O)C(C)NC(=O)C(=C)NC(=O)C(C)NC(=O)C(C(C)CC)NC2C=Cc3c(C(C)O)cc(nc3C2O)C(=O)OC4C)n1)C(N)=O (stereo not drawn) | 36.9% | 66.7% | 66.6% | 8.08% (active) | 63.7% | -5.61% (active) | -17% (active) | -7.87% (active) | -34.5% (active) | 72.2% | 25.6% | 64.7% | 27.7% | 23.6% | 71.4% | -41.5% (active) | -10.1% (active) | -36.9% (active) | – | –
CCOC(=O)c1sc2ncnc(Nc3ccc4c(cnn4C(=O)Nc4ccc(C)c(Cl)c4)c3)c2c1C | 95.3% | 110% | 103% | 99.3% | – | 102% | 99.6% | 96% | 111% | 97.6% | 96.5% | 94.7% | 90.8% | 107% | 96% | – | – | 95.6% | – | 83.5%
CC(C)(C)c1ccc(S(=O)(=O)N[C@H]2CC[C@H]3[C@@H]4CCc5cc(OS(=O)(=O)O)ccc5[C@H]4CC[C@]23C)cc1 | 35.4% | 61.6% | 92.3% | – | 27.5% | 52.5% | 62% | – | 77.5% | – | 27.4% | 17% | – | 33.4% | 41.5% | 28.1% | – | 15.2% | – | –
CC(C)(O)CCl | 102% | 110% | 102% | 103% | 102% | 104% | 102% | 104% | 110% | – | 106% | 107% | 111% | 108% | 103% | 106% | – | 107% | – | 153%
CO[C@H]1CC(O[C@@H]2/C(C)=C/C[C@@H]3C[C@@H](C[C@]4(C=C[C@H](C)[C@@H](C5CCCCC5)O4)O3)OC(=O)[C@@H]3C=C(C)[C@@H](O)[C@H]4OC/C(=C\C=C\[C@@H]2C)[C@]43O)O[C@@H](C)C1O[C@H]1C[C@H](OC)[C@@H](O)[C@H](C)O1 (stereo partly drawn) | -79.2% (active) | -66.8% (active) | -5.35% (active) | -91.2% (active) | -59.6% (active) | -97.8% (active) | -78.1% (active) | -97.3% (active) | -64.6% (active) | -94.3% (active) | -79.1% (active) | -98.4% (active) | -85.5% (active) | -100% (active) | – | -80.3% (active) | -44.1% (active) | -58.2% (active) | – | –
COc1ccc(-c2nn(-c3cccc(Cl)c3)cc2/C=C2\NC(=S)N(c3ccc(Cl)cc3)C2=O)cc1 | – | 0.109% (active) | 63.2% | – | 42.5% | 24.2% | 3.65% (active) | 1.65% (active) | -33.5% (active) | – | 20.4% | 53.6% | 27.7% | 51.1% | – | – | 21.9% | -22.9% (active) | 9.73% (active) | -26.3% (active)
COc1ccc2c(c1)CC=C1[C@@H]2CC[C@]2(C)C(=O)/C(=N/O)C[C@@H]12 | 75.8% | 58% | 93.4% | 96.4% | – | 89.7% | 97.7% | 70.3% | 112% | 76.6% | 82.7% | – | 92.7% | 74.4% | 6.9% (active) | – | 33.1% | 63.3% | – | 115%
CC(=O)Nc1ccc(S(=O)(=O)c2ccnc3cc(Cl)ccc23)cc1 | 63.8% | 76.5% | 102% | – | 96% | 71.8% | 77.7% | 73.7% | 78.1% | 86.7% | 81% | 106% | 82.3% | 69.3% | – | 95.9% | 52.9% | 68.8% | – | 79.2%
O=S(=O)(NCCCNc1nccc(-c2cn(-c3ccccc3)nc2-c2ccc(Cl)c(O)c2)n1)c1ccccc1 | 51.3% | 80.5% | 86.1% | 59.4% | – | 46.1% | 59.1% | 63.1% | 84.5% | 55.2% | 67.2% | 45.9% | 76.9% | 66.1% | 90.4% | – | – | 43.1% | – | 65.5%
Cc1ccc(C2=NN(c3ccc(S(C)(=O)=O)cc3)C(=O)CC2)cc1 | – | 8.1% (active) | 55% | – | 29.3% | 13.9% | 42.9% | 33.7% | 51.4% | – | 39.7% | 41.1% | 67% | 54.5% | – | – | 14.9% | – | 11.1% | 6.35% (active)
